This is part of a sample that, as a whole, favours compounds with a hit. Of some 83,000 tested, about 20% had one in any assay.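 Single-dose data. Exposure time 48 hours. Values below 10 considered active.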 Unmarked numbers belong to inactive results. Active and inactive are the calls of the source.
tested on: PC-3 prostate; test: NCI-60 one-dose screen, 48 h (100 = growth as untreated, 0 = no growth, -100 = all killed); conditions: 10 µM unless noted
Experimental: Growth inhibition of the PC-3 human tumor cell line is measured as a screen for anti-cancer activity. Cells are grown in 96 well plates and exposed to the test compound for 48 hours. Compounds are tested at a single concentration, which is 10^-5 M for most compounds. The reported endpoint is percent growth (GI% or GIPRCNT), where numbers from 0 - 100% represent growth inhibition, and numbers from -100% - 0 represent cell death. For example, a value of 40 represents 60% growth inhibition. A value of 0 means no net growth occurred over the course of the experiment. A value of -40 indicates 40% of cells at the beginning of the experiment died by the end of the experiment. A value of -100 means all cells are dead at the end of the experiment.
NCI-60 Human Tumor Cell Lines Screen was performed using the standard one-dose NCI protocol, which is described in more detail at https://dtp.cancer.gov/discovery_development/nci-60/default.htm.
Compounds with GIPRCNT values below 10 were considered active. Activity score was based on GIPRCNT using the following formula: […]
Score is 0 for GIPRCNT values of 100 or above, 50 for GIPRCNT values of 0, and 100 for GIPRCNT values of -100.

SMILES	growth
CO[C@H]1NC(=O)N(S(=O)(=O)c2ccc(Cl)cc2)[C@@H]1OC	97.3%
NC(=O)c1c(NC(=S)Nc2ccc(OC(F)(F)F)cc2)sc2c1CCC1(C2)OCCO1	92.6%
OB(O)c1cccc(-c2nc3ccc4[nH]ncc4c3c3c2CCCC3)c1F	55.5%
C/C(=N/NC(=S)Nc1ccccc1)c1nc2ccc(Cl)cc2[nH]1	-47.7% (active)
O=C(CSc1nc2ccccc2[nH]1)Nc1ccc(-c2nc3ccccc3s2)c(Cl)c1	26.3%
COc1ccc(S(=O)(=O)NCCCNc2nccc(-c3c(-c4cccc([N+](=O)[O-])c4)nc4sccn34)n2)cc1	23.9%
C=C1C(=O)O[C@H]2[C@H]1CC/C(COC(=O)NCc1ccccc1OC)=C\CC[C@@]1(C)O[C@@H]21	52.4%
COc1ccc(S(=O)(=O)n2cc(C(=O)C(=O)Nc3ccncc3)c3ccccc32)cc1F	79.8%
C=C1CC2(OC1=O)C(=O)N(CCCN1C(=O)C3(CC(=C)C(=O)O3)c3ccccc31)c1ccccc12 (stereo not given)	51.3%
Nc1nc(-c2ccccc2)c(CCCOc2ccc(NC(=O)CBr)cc2)c(=O)[nH]1	107%
O=C(N/N=C/C=C\c1ccccc1)C(=O)N/N=C/C=C/c1ccccc1	109%
O=C(CN1CCN(c2cc3c(cc2F)c(=O)c(C(=O)N/N=C/c2ccccc2O)cn3C2CC2)CC1)N/N=C\c1ccccc1O	30.3%
O=C(O)c1nc(-c2ccccc2)oc1N1CCOCC1	100%
Cn1c(=O)c2[nH]c(C3CC=CCC3)nc2n(C)c1=O (stereo not given)	87.6%
O=c1cc/c(=N\Nc2ccccc2)c(=O)/c1=N/Nc1ccccc1	63.6%
Cc1cc(N/N=C/c2nc(-c3ccc(Br)cc3)oc2C)c2cc(Cl)ccc2n1	80.7%
C=C(C)[C@@H]1C[C@H](O)Cc2cc(F)ccc2N1	91.6%
COc1ccc(NC(=O)c2c(Nc3ccc(OC)cc3OC)n[nH]c2N)c(OC)c1	90.6%
CN1C(=O)N(C)C2C1NN=c1s/c(=C\C=C\c3ccccc3)c(=O)n12 (stereo not given)	40.9%
CNC(=S)NNC(=O)C1CC1	102%

SMILES	growth
O=C(Nc1cccc(-n2cc(-c3ccncc3)c(-c3ccc(Cl)c(O)c3)n2)c1)c1ccccc1	50.3%
CCO/C=N/C1=C(C#N)C(c2ccc(Cl)cc2)c2c(c3ccccc3n(C)c2=O)O1 (stereo not given)	63%
CC(C)CC1NC(C)(C)CO1 (stereo not given)	94.4%
Cc1[nH]c2ccc(F)cc2c1CCNC(=O)C1CCN(C(=O)c2ccccc2)C1 (stereo not given)	79.9% [25 µM]
O=C(NS(=O)(=O)c1ccccc1)n1cc(-c2ccncc2)c(-c2ccc(Cl)c(O)c2)n1	93.4%
CC(=O)Oc1csc(N(C(C)=O)c2cc(C(=O)O)cc(C(=O)O)c2)n1	-100% (active)
COc1ccc(CCNC2=CC(=O)CCC2)cc1OC	93%
COc1ccc(/C=C2\Oc3cc(OCCCN4CCCC4)ccc3C2=O)cc1	85.5%
Cn1cnc2c(N3CCN(C(=O)OCc4ccc5c(Cl)cc(Cl)c(O)c5n4)CC3)nc(Cl)nc21	54.8%
CCOc1cc2c(Cl)ncnc2c(OCC)c1OCC	18.1%
Oc1ccccc1/C=N/NC(=S)NC1CC2C=CC1C2 (stereo not given)	75.6%
CC1=C(C#N)C(=O)NC(C)C1 (stereo not given)	94.9%
Cc1nc2ncccc2nc1Nc1ccc(S(=O)(=O)Nc2cncs2)cc1	86.6%
Cc1ccc(CSC(=N)N)cc1C	87.7%
O=C(Nc1ccncc1)C(=O)c1cn(S(=O)(=O)c2ccc(Br)cc2)c2ccccc12	68.4%
N#Cc1c(Nc2ccccc2)nc2n(c1=O)-c1ccccc1Sc1ccccc1-2	61.3%
COc1ccc(C(=O)N2NC(=O)/C(=C/c3ccccc3F)N=C2c2ccccc2)cc1	104%
COC(=O)c1cc2cc(-c3ccc(OC)cc3)cnc2[nH]1	7.32% (active)
Fc1ccc(Nc2ncnc3ccc(-c4cnc5[nH]ccc5c4)cc23)cc1Cl	27.5%
O=c1[nH]c(NCc2ccccc2)nc2nc(Nc3ccc(NC(=S)Nc4ccccc4)cc3)nc(-c3ccc(O)cc3O)c12	109%

Source: PubChem BioAssay (NCI)
